Results from PubChem BioAssay AID1508623 (National Center for Advancing Translational Sciences (NCATS), 2021).
Hit rate of the full screen: of about 48,000 compounds, about 450 (0.94%) were called active. Roughly 19% stayed inconclusive and do not appear here. The sample as a whole holds a higher share of actives than the screen did. Values without a mark were called inactive. The call rests on the fitted dose curve; in most records, active means well fitted inhibition curve with a large enough effect; inconclusive means small, poorly fitted or top-dose-only effect; inactive means no such curve, though single readings can be large or run the other way.

Experiment: Primary qHTS for Identification of Small Molecule Inhibitors of Huntingtin Promoter Activity; further: nearly all actives have a fitted effect of over 50% in size
Conditions: HEK293 HTT promoter firefly luciferase reporter (activity 0% = vehicle and -100% = no light), 24 h; series mostly up to 57.5 µM; activity change, negative = inhibition: at the top concentration
Source text: Assay Provider: Russell L. Margolis M.D.
Department Neurology, Johns Hopkins University School of Medicine, Baltimore, MD
Huntington's Disease (HD) is a neurodegenerative disorder caused by a CAG repeat expansion in exon 1 of huntingtin (HTT). While there are currently no disease-modifying treatments for HD, recent efforts have focused on development of nucleotide-based therapeutics to lower HTT expression. As an alternative to siRNA or oligonucleotide methods, we hypothesized that suppression of HTT expression might be accomplished by small molecules that either (1) directly decrease HTT expression by suppressing HTT promoter activity or (2) indirectly decrease HTT expression by increasing the promoter activity of HTT-AS, the gene antisense to HTT that appears to inhibit expression of HTT.
We developed and employed a high throughput screen for modifiers of HTT and HTT-AS promoter activity using luminescent reporter HEK293 cells; of the 52,041 compounds tested, we identified 898 replicable hits. We used a rigorous stepwise approach to assess compound toxicity and the capacity of the compounds to specifically lower huntingtin protein in 5 different cell lines, including HEK293 cells, HD lymphoblastoid cells, mouse primary neurons, HD iPSCs differentiated into cortical-like neurons, and HD hESCs. We found no compounds which were able to lower huntingtin without lowering cell viability in all assays, though the potential efficacy of a few compounds at non-toxic doses could not be excluded.
SEQUENCE No. (1, 2, 3, etc.); […] (e.g., Cells, Incubation, Reagent, etc.); VALUE and DESCRIPTION.
1; Reagent; 4 uL; 2,500 Hek293 luciferase reporter cells per wells
3; Compound; 23 nL; Control inhibitor / compound library
5; Reagent; 2.5 uL; Firefly Luc reagent; Dual-Glo Luciferase Reporter Assay System (Promega)
6; Time; 10 min; room temperature incubation
7; Detection; Luminescence; FLuc
NOTES (numbers refer to sequence above)
1; High-throughput screening, measuring luminescence from a Hek293 luciferase reporter, was performed in 1,536 well white-walled tissue-culture treated plates. 2,500 cells were plated in 4 µL of Opti-MEM per well using a Multidrop Combi Reagent Dispenser (ThermoFisher).
2; Assay plates were cultured for 24 hours.
3; Control inhibitor (PTC124; final concentration of 50 uM) and compound library (at final concentrations of 460 nM - 57.5 uM) were added to the assay plate using the Kalypsis Pintool Robotic System equipped with 1536 pinheads.
4; Cells were then incubated for 24 hours at 37 degrees C prior to luminescence measurements.
5; In all cases, luminescence was measured using the Dual-Glo Luciferase Reporter Assay System (Promega) following the manufacturer's instructions.
6; Room temperature incubation.
7; Luminescence signal was obtained using the PerkinElmer ViewLux plate reader. Results were normalized to vehicle control (0% activity) and zero RLU (-100% activity).
Potency means the concentration at half of the fitted maximal effect.

| SMILES | activity change, negative = inhibition | Potency |
| --- | --- | --- |
| Cc1c(C(=O)Nc2cccc(Cl)c2)oc2ccc(S(=O)(=O)N3CCOCC3)cc12 | -4.7% | – |
| CCOC(=O)c1ccc(NC(=O)c2csc3c2CCCCC3)cc1 | -10.1% | – |
| Cc1cc2c(cc1S(=O)(=O)CCC(=O)NCc1ccccc1)OCC(=O)N2 | -5.35% | – |
| CCOC(=O)c1c(C)[nH]c(CCC(=O)NCCCN2CCN(c3cccc(Cl)c3)CC2)c1C | -29.4% | – |
| Cc1ccc(CNC(=O)CCc2c(C)nc3nc(CNC(=O)OC(C)(C)C)nn3c2C)cc1 | -20.6% | – |
| Cn1c(=O)n(Cc2c(F)cccc2Cl)c(=O)c2c1nc1n2CCN1c1ccc(F)cc1 | -1.17% | – |
| CCOc1ccc(S(=O)(=O)c2cn(Cc3ccc(OC)cc3)c3ccc(F)cc3c2=O)cc1 | -19.5% | – |
| COc1cccc(Nc2nc3ccccc3c3nncn23)c1 | -14.9% | – |
| Cc1nc2nc(SCC(=O)NC3CCC(C)CC3)nn2c(C)c1Cc1ccccc1Cl (stereo unspecified) | 2.74% | – |
| CCN(CC)c1ccc(NC(=O)CN2CCN(CC(=O)Nc3ccc(Cl)cc3)CC2)cc1 | -28.4% | – |
| CC(=O)c1sc(N2C(=O)c3oc4ccccc4c(=O)c3C2c2ccc(C)cc2)nc1C (stereo unspecified) | -13.5% [at 11.5 µM] | – |
| COc1ccc(-c2noc(CSc3nc(C)cc(=O)[nH]3)n2)cc1OC | -20.2% | – |
| CCn1cc(C(=O)NCCc2ccccc2)c(=O)c2cc(S(=O)(=O)N3CCCCCC3)ccc21 | -17.5% | – |
| CSc1ncc(C(=O)NCc2ccccc2Cl)c(C(F)(F)F)n1 | -7.35% | – |
| CCc1ccc(NC(=O)N2CCN(C(=O)c3nsc4ccccc34)CC2)cc1 | -28.2% | – |
| Cc1ccc(-n2nnnc2CNC(=O)c2ccccc2C)cc1C | 1.21% | – |
| Cn1c(=O)c2c(SCC(=O)N3CCc4ccccc43)nc(-c3ccc(Cl)cc3)nc2n(C)c1=O | -7.37% | – |
| COc1ccc(Cn2ccc3nc(C)c(C(=O)Nc4ccc(C)c(F)c4)cc3c2=O)cc1 | -9.53% | – |
| COc1ccccc1Cc1nc2ccccc2nc1SCC(=O)N1CCCc2ccccc21 | -3.18% | – |
| Cc1oc(-c2ccccc2F)nc1CN1CCC(C(=O)NCCc2ccc(Cl)cc2)CC1 | -11.4% | – |
| CCS(=O)(=O)N1CCc2cc(C(=O)NCc3ccc(C)cc3)ccc21 | -14.9% | – |
| CCc1ccccc1NC(=O)c1ccc2nc(CCc3ccccc3)oc2c1 | 0% | – |
| O=C(Nc1cc(C(F)(F)F)ccc1Cl)c1nc2ccccc2nc1N1CCCCC1 | -3.65% | – |

| SMILES | activity change, negative = inhibition | Potency |
| --- | --- | --- |
| CC1CN(C(=O)N2CCC(C(=O)NCc3cccs3)CC2)c2ccccc2O1 (stereo unspecified) | -9.81% | – |
| CCCN(CCC)CCNC(=O)Cn1cnc2sc(C)c(S(=O)(=O)N3CCC(C)CC3)c2c1=O | -16.4% | – |
| COc1ccc(CCNC(=O)c2ccc(CSCc3ccc(C)cc3)o2)cc1OC | – | 25.1 µM (active) |
| COC(=O)c1scc(-c2ccc(C)cc2)c1S(=O)(=O)Nc1cc(Cl)c(OC)cc1OC | -15.9% | – |
| Cc1ccc2nc(COc3cccc(NC(=O)c4cccc(Cl)c4)c3)cc(=O)n2c1 | -0.53% | – |
| Cc1ccc(C)n1-c1nnc(N2CCC(C(=O)NCc3ccccc3Cl)CC2)s1 | -11.2% | – |
| Cc1ccc2nc(NC(=O)c3nc(SCc4ccccc4F)ncc3Cl)sc2c1 | -12.5% | – |
| COc1ccc(OCCn2cc(C(=O)C3CCCCC3)c3ccccc32)cc1 | -27.6% | – |
| COc1ccccc1N1CCN(C(CNC(=O)C(=O)NCc2ccc(C)cc2)c2cccnc2)CC1 (stereo unspecified) | – | 11.2 µM (active) |
| COC(=O)c1sccc1S(=O)(=O)N(CC(=O)Nc1ccc(C)c(F)c1)c1ccc(C)c(C)c1 | -10.9% | – |
| CN1C(=O)C[C@H](C(=O)N[C@@H](Cc2cnc[nH]2)C(=O)N2CCC[C@@H]2C(N)=O)NC1=O | 9.02% | – |
| Cc1cccc(C)c1NC(=O)c1ccc(N)cc1 | 2.97% | – |
| COc1ccc(-c2cc(NCc3ccc(F)cc3)n3cnnc3n2)cc1 | -27.2% | – |
| CCOc1ccccc1N(CC)C(=O)Nc1cn(C)c(=O)c2ccccc12 | -16.3% | – |
| CCOC(=O)c1c(C)oc2nc(C)nc(Nc3ccc(CC)cc3)c12 | -7.44% | – |
| CCc1nn(CC(=O)N2CCN(c3cccc(C(F)(F)F)c3)CC2)c(=O)c2cc3occc3n12 | -13% | – |
| CC(=O)c1ccc(NC(=O)C2CCN(S(=O)(=O)c3c(C)noc3/C=C/c3ccc(C)cc3)CC2)cc1 | -21% | – |
| CCOc1ccc(C(NC(=O)c2cc(OC)c(OC)c(OC)c2)c2cc(Cl)c3cccnc3c2O)cc1 (stereo unspecified) | – | 3.55 µM (active) |
| CCc1nn(CCCC(=O)NC(C)c2ccccc2)c(=O)c2cc3occc3n12 (stereo unspecified) | -11% | – |
| COC(=O)c1cc(NC(=O)c2sc3ccccc3c2Cl)cc(C(=O)OC)c1 | -2.04% | – |
| CCCOc1cccc(C(=O)Nc2cccc(NC(=O)c3ccc(C(C)(C)C)cc3)c2)c1 | 28.7% | – |
| Cc1c(NC(=O)Nc2ccc(F)c(Cl)c2)c(=O)n(-c2ccccc2)n1C | -12.5% | – |
| O=C(CCCn1c(=O)c2cccn2c2cccnc21)NCc1ccc(F)cc1 | 8.1% | – |
